Sampled rows, rich in hits. Any-hit rate of the full collection: about 2.8%.
PG9 Ab binder: binds the HIV-1 gp120 antibody PG9. TR-FRET gp120-PG9 antibody binding. inhibition, % at 6.7 µM. actives 0.43% (n = 360,000). AID 624416; in the data active means inhibition above about 8.5%
PP1 counter: counter-screen for PP5 inhibitors: inhibitors of human PP1-alpha. actives 0.9% (n = 320,000). inhibition, % at 6.7 µM. P62136. purified PP1alpha, OMFP fluorescence;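 active means inhibition above the mean inhibition of all tested compounds plus 3 SD, computed separately for each screening campaign, cut at about 15% in these data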
PP5 inh: inhibitors of human protein phosphatase 5 (PP5) | P53041 | purified PP5c, OMFP substrate fluorescence | inhibition, % at 6.7 µM | actives 0.18% (n = 320,000) | AID 1987;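 active means inhibition above the campaign's mean inhibition across all tested compounds plus 3 SD, cut at about 9.5% in these data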;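 further: 0% = DMSO only and 100% = 100 µM cantharidin control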
JMJD2C inh: blocks human GASC-1 demethylase activity | Q9H3R0 | GST-JMJD2C(1-420) H3K9me3 demethylation, DELFIA europium | inhibition, % at 2.35 µM | actives 0.069% (n = 330,000);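 active means more than half of a compound's replicate wells show inhibition beyond 50%, single wells judged on their own value; inconclusive means some, but no more than half, of replicates pass 50% inhibition; inactive means no replicate passes 50% inhibition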;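 further: signal counts dimethyl H3K9 product captured on neutravidin plate; 0% = median of DMSO wells and 100% = 0.3 times that DMSO median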
Target sequence (Q9H3R0 1-420 limits assumed): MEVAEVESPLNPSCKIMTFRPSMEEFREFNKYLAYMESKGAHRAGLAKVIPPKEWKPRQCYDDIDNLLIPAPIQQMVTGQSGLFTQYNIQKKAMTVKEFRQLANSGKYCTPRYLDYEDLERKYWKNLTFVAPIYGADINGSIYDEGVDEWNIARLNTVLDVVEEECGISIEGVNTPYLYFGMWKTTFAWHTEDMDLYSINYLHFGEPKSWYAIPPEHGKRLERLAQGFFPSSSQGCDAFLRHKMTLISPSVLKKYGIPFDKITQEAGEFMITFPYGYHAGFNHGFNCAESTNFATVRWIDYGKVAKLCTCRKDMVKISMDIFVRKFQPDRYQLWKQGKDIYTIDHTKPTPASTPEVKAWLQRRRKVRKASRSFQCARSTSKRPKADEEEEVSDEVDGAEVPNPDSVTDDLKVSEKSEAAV
KLK7 zymogen act: activators of human kallikrein-7 zymogen; activation, % at 7 µM; purified proKLK7, EDANS-DABCYL substrate fluorescence; 100% is mature enzyme control, 0% vehicle; actives 0.9% (n = 370,000);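 active means activation above the mean of all tested compounds plus 3 SD, computed per campaign excluding outliers beyond control limits, cut at about 13% in these data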
Target sequence (P49862 whole entry, looked up): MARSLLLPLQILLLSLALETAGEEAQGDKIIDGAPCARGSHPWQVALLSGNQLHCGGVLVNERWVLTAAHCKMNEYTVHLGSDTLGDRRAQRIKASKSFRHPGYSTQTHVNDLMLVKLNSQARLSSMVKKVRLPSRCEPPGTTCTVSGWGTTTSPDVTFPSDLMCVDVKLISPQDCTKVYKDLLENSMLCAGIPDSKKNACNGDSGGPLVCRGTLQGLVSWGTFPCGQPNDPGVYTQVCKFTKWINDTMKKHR
Rev-erbA mod: modulators of human Rev-erb alpha DNA binding | Rev-erbα–FITC-DNA binding, fluorescence polarization, 90 min | P20393 | AID 1259318 | actives 0.79% (n = 370,000) | activity, % at 10 µM;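 active means activity above about 14%, limit read from the data; passing the limit was not always enough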;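 further: 0% = DMSO wells with 35 nM protein and 100% = DMSO wells with 750 nM protein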
PP1 inh confirm: human PP1 phosphatase inhibition, confirmation | shares compounds with PP1 counter | purified PP1alpha, OMFP substrate fluorescence | inhibition, % at 6.7 µM | actives 52% (n = 1,900) | AID 2358;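 active means mean PP1 inhibition above a set limit taken from the earlier primary screen, cut at about 15% in these data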
PP5 counter: PP5 phosphatase inhibition, counter-screen for PP1 inhibitors; purified PP5c, OMFP fluorescence; inhibition, % at 6.7 µM; shares compounds with PP1 counter; actives 4% (n = 1,900);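 active means mean PP5 inhibition over triplicate wells above about 9.5% taken from the earlier PP1 screen, limit read from the data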
Active calls of the source: *; ? = inconclusive; nt = not tested or not shown.

SMILES	PG9 Ab binder	PP1 counter	PP5 inh	JMJD2C inh	KLK7 zymogen act	Rev-erbA mod	PP1 inh confirm	PP5 counter
Cc1ccc(NC(=O)Cc2cccc(OC(F)F)c2)c(S(=O)(=O)N2CCOCC2)c1	nt	nt	nt	nt	0.1	-7.5	nt	nt
O=C1OC(=O)C2C3CCC(O3)C12 (stereo not drawn)	nt	74.9*	66.7*	nt	nt	nt	46.2*	51.0*
O=C(N/N=C/c1ccncc1)c1cccc(NC(=O)c2ccc(Cl)cc2)c1	-2.9	30.7*	1.3	-6.1	0.3	-10.4	12.1	-1.4
CC(C)(C)C(=O)Nc1cccc(-c2nc3ccccc3[nH]2)c1	-1.0	23.1*	1.1	5.5	-0.1	3.8	-1.0	-3.4
Cc1ccsc1/C=C/c1ccc2cccc(O)c2n1	-0.6	20.8*	4.5	-17.6	0.6	12.7	19.2*	-0.4
Cc1ccc(-n2c(-c3nn(C)cc3Cl)n[nH]c2=S)cc1	1.3	-1.3	0.6	-2.0	0.2	-3.4	nt	nt
c1ccc(-c2nc(N3CCCCCC3)c3ccccc3n2)nc1	2.6	26.9*	0.0	-2.2	-0.4	-3.2	25.6*	-2.0
COc1ccc(CN2CN3Cc4cc(OC)ccc4C3CS2(=O)=O)cc1 (stereo not drawn)	nt	nt	nt	nt	-1.1	4.2	nt	nt
COc1ccc(C2C(C(=O)N3CCOCC3)CC(=O)N2c2ccc(OC)cc2)cc1 (stereo not drawn)	nt	nt	nt	nt	0.0	-1.5	nt	nt
CNc1nc(NCc2ccccc2)c2sccc2n1	-1.6	nt	nt	nt	0.2	-5.9	nt	nt
CCCCCCCCN1C(=O)[C@@H](CC(=O)N2CCCC2)C[C@@]2(C(=O)OC)C1=C[C@H](C(C)C)O[C@@H]2C1CC1	nt	nt	nt	nt	0.2	-1.4	nt	nt
N#Cc1c(-c2ccccc2)nc(SCC(=O)N2c3ccccc3Sc3ccccc32)[nH]c1=O	2.8	20.7*	3.1	7.8	0.2	-3.4	17.4*	-1.2
COc1cccc(-n2nnc3c(=O)n(Cc4ccc(F)cc4)cnc32)c1	2.9	39.8*	2.4	7.3	0.3	-7.8	-2.4	-1.3
Cc1c(/C=N/NC(=O)CNc2ccccc2)c2ccccn2c1C(=O)c1ccc(Cl)cc1	0.2	20.5*	4.9	-3.0	0.0	10.8	5.8	-0.1
O=C(/C=C/c1ccc(Cl)cc1)NC(=S)Nc1ccc(NC(=O)c2ccco2)cc1	-0.7	21.2*	-0.6	4.5	-0.3	-4.9	24.2*	-0.2
CCc1nnc(NC(=O)c2ccc(S(=O)(=O)N(CC)Cc3ccccc3)cc2)o1	-0.7	36.4*	-3.6	-0.6	0.0	1.6	32.1*	-0.1
COc1cc([N+](=O)[O-])cc(/C=N/NC(=O)C(C)Nc2cccc(C)c2)c1O (stereo not drawn)	0.8	21.9*	6.3	-2.9	-0.4	2.9	9.4	-5.9
CC(C)C[C@H]1COc2cccc(F)c2S(=O)(=O)N1C	nt	nt	nt	nt	0.1	-0.3	nt	nt
Cc1ccc(C)c(NC(=O)Cn2nc(-c3ccccc3)nc2-c2ccccc2)c1	2.2	20.0*	0.7	-0.8	-0.5	2.4	24.3*	-6.3
Cc1cc2oc(=O)cc(-c3cc4ccccc4o3)c2cc1O	-1.4	23.8*	-0.1	1.8	-1.2	-14.2	21.4*	-0.7
CCOC(=O)c1cnc2nc(Cc3ccccc3)[nH]n2c1=O	-0.8	-2.9	1.1	2.2	0.3	0.7	nt	nt
CC(C)c1[nH]nc2c1C(c1cccc(C(F)(F)F)c1)NC2=O (stereo not drawn)	1.4	nt	nt	nt	-0.6	-3.7	nt	nt
Cc1ccc(OCC(=O)O/N=C(\N)c2ccccn2)cc1C	-2.4	3.6	4.7	4.3	0.0	-6.9	nt	nt
CCCN(Cc1nnc(-c2ccccc2Cl)o1)C(=O)c1cc2ccccc2o1	0.7	-0.1	2.5	-0.1	-0.6	-1.5	nt	nt
N#Cc1c(-c2ccccc2)nc(SCc2ccc(Cl)cc2)[nH]c1=O	0.7	17.9*	6.1	-12.7	-0.1	-3.4	12.2	-1.9
SMILES	PG9 Ab binder	PP1 counter	PP5 inh	JMJD2C inh	KLK7 zymogen act	Rev-erbA mod	PP1 inh confirm	PP5 counter
C#CCOCCOCCOCCNc1nc(N2CCN(C(=O)CCCCCCCCCCNC(=O)[C@@H](CCSC)n3cc(CCO)nn3)CC2)nc(N2CCN(C(=O)CCCCCCCCCCNC(=O)[C@H]([C@@H](C)CC)n3cc(CCCCN=C(N)N)nn3)CC2)n1	nt	55.3*	3.1	nt	nt	nt	49.3*	0.5
Cc1ccc(S(=O)(=O)N2CCC(=O)N(C(COCc3cccc(C(F)(F)F)c3)Cc3ccccc3)CC2)cc1 (stereo not drawn)	1.0	20.1*	7.3	3.5	1.0	-3.5	2.7	-1.3
Fc1ccc(C2=Nn3c(nnc3C3CCCCC3)SC2)cc1	nt	nt	nt	nt	-0.1	1.6	nt	nt
COC(CNC(=O)[C@H](Cc1ccccc1)NC1(C(=O)NC2CCCCC2)CCCC1)OC	nt	nt	nt	nt	nt	7.6	nt	nt
CC1(c2nnnn2-c2ccc(F)cc2)CCCC(=O)N1CCc1c[nH]c2ccccc12 (stereo not drawn)	nt	nt	nt	nt	0.0	2.4	nt	nt
COc1cccc(CC(=O)O[C@@H]2CCC[C@@]3(C(=O)N(Cc4ccccc4)c4ccccc43)[C@H]2NC(=O)CCc2ccccc2)c1	nt	nt	nt	nt	0.7	7.2	nt	nt
Cc1cc2c(c(=O)o1)[C@@]1(C(=O)N(C)c3cccc(Br)c31)C1=C(CCCC1=O)O2	0.2	nt	nt	nt	0.5	6.3	nt	nt
CCCCCCCCCCOC(=O)Cn1c(COc2ccccc2OC)[n+](C)c2ccccc21	2.2	34.3*	1.3	11.3	0.3	-0.3	1.2	1.7
CCCCCN1CCCCC(NC(=O)c2cccc(C(F)(F)F)c2)C1=O (stereo not drawn)	nt	nt	nt	nt	-0.3	-1.5	nt	nt
OCCN1CCN(Cc2cc(Cl)c3cccnc3c2O)CC1	-1.6	-4.9	3.5	-26.5	-0.3	-1.8	nt	nt
CCN(Cc1ccccc1)S(=O)(=O)c1ccc(C(=O)Nc2nnc(C)o2)cc1	-0.8	38.2*	2.6	-4.0	-0.3	-0.8	26.3*	-1.5
Cc1cccc(Nc2nc(NCc3ccco3)c3ccccc3n2)c1	-0.1	25.1*	10.3*	3.0	-6.5	6.6	13.6	4.0
O=C(O)CSCC(=O)N(Cc1ccccc1)c1nc(-c2ccccc2)c(-c2ccccc2)s1	-0.1	26.3*	6.4	8.2	0.6	3.4	18.6*	-0.7
